Our source for the Euclidean distance values is the supplement of paper PMC10127200.

Molecules are shown by their SMILES. Counter-ions that a name gives are not always drawn.

This test has as its system 786-O. Kind of test: Euclidean distance of Cell Painting phenotypic profile (signed KS, 77 features) to DMSO centroid (dimensionless distance); 5 or 10 uM (library dependent); higher = stronger phenotypic change vs DMSO (phenoactivity). To be noted: 48 h. In short, it runs like this: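 At 10 or 5 uM, as set by the library, and 0.1% DMSO final, compounds were applied for 48 h to five cancer lines and one healthy fibroblast line. Stained cells were imaged confocally at 20X in 9 fields per well, and Harmony extracted 77 features scored as signed Kolmogorov-Smirnov statistics against vehicle wells on the same plate. Profiles underwent plate-position correction, correlation weighting and replicate averaging at the top dose. Phenoactivity is the Euclidean distance from each such profile to the median vehicle profile.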
`O=c1cc(-c2ccccc2)oc2cc(O)c(O)c(O)c12` [Baicalein] had an Euclidean distance of 1.38.

Compound `CC[C@H](Nc1ncnc2[nH]cnc12)c1nc2cccc(F)c2c(=O)n1-c1ccccc1` [CAL-101 (Idelalisib. GS-1101)] returned an Euclidean distance of 1.28.

`C[C@]12CC[C@H](O)CC1=CC[C@@H]1[C@@H]2CC[C@]2(C)C(n3cnc4ccccc43)=CC[C@@H]12` [Galeterone] showed an Euclidean distance of 0.604.

Take `CC(=O)Nc1nc(C)c(-c2ccc(Cl)c(S(=O)(=O)NCCO)c2)s1`: the Euclidean distance is 0.94.

`OCc1ccccc1` [Benzyl alcohol]: the Euclidean distance turned out to be 1.29.

Compound `C[C@]12CCC(=O)C=C1C=C[C@@H]1[C@@H]2CC[C@@]2(C)[C@H]1CC[C@@]21CCC(=O)O1` [Canrenone] had an Euclidean distance of 1.64.

`CN1C2CCCC1CC(NC(=O)c1nn(C)c3ccccc13)C2` (centres undefined) [Granisetron HCl] came in with an Euclidean distance of 1.32.

With `O=C(/C=C/c1ccc(O)c(O)c1)OCCc1ccccc1` [Caffeic Acid Phenethyl Ester], the Euclidean distance came out at 1.43.

On to `C[C@H](N[C@@H](CCc1ccccc1)C(=O)O)C(=O)N1CCC[C@H]1C(=O)O` [Enalaprilat Dihydrate], for which the Euclidean distance was found to be 1.22.

The compound `O=c1c(-n2ccnn2)c[nH]n1-c1cc(N2CCOCC2)ncn1` [Molidustat (BAY 85-3934)] gave an Euclidean distance of 1.15.

Take `COCC(=O)Nc1cc(Sc2ccccc2)ccc1N=C(NC(=O)OC)NC(=O)OC` [Febantel]: the Euclidean distance was 0.969.

As for `OCc1cc([C@@H](O)CNCCCCCCOCCOCc2c(Cl)cccc2Cl)ccc1O` [Vilanterol Trifenate], the Euclidean distance was 1.28.

As for `Nc1c(CC(=O)O)cccc1C(=O)c1ccc(Br)cc1` [Bromfenac Sodium], the Euclidean distance worked out at 1.21.

Regarding `COc1c(C)c2c(c(O)c1C/C=C(\C)CCC(=O)OCCN1CCOCC1)C(=O)OC2` [Mycophenolate Mofetil], the Euclidean distance stood at 2.59.

`CO/N=C(\C(=O)N[C@@H]1C(=O)N2C(C(=O)O)=C(CSc3nc(C)c(CC(=O)O)s3)CS[C@H]12)c1csc(N)n1` [Cefodizime Sodium] came in with an Euclidean distance of 0.755.

With `CC(C)=CCOc1ccc(/C=C/C(=O)c2ccc(OCC=C(C)C)cc2OCC(=O)O)cc1` [Sofalcone], the Euclidean distance stood at 1.25.

Regarding `CC(C)(F)C[C@H](N[C@@H](c1ccc(-c2ccc(S(C)(=O)=O)cc2)cc1)C(F)(F)F)C(=O)NC1(C#N)CC1` [Odanacatib (MK-0822)], the Euclidean distance turned out to be 0.533.

Consider `CONC(=O)Nc1ccc(-c2sc3c(c2CN(C)C)c(=O)n(-c2ccc(OC)nn2)c(=O)n3Cc2c(F)cccc2F)cc1` [Relugolix], for which the Euclidean distance came out at 1.06.

The compound `Cc1ccc(NC(=O)c2ccc(CN3CCN(C)CC3)cc2)cc1Nc1nccc(-c2cccnc2)n1` [Imatinib Mesylate (STI571)] yielded an Euclidean distance of 1.63.

In turn, `C#Cc1cccc(Nc2ncnc3cc(OCCOC)c(OCCO)cc23)c1` gave an Euclidean distance of 1.88.

Regarding `CC(C)(O)c1cc(Nc2cc(Oc3cn(C4CC4)nc3C3CCOCC3)ccn2)ccn1`, the Euclidean distance stood at 0.999.

As to `Cc1cc(Nc2nc(N[C@@H](C)c3ccc(F)cc3)c(C#N)cc2F)n[nH]1`, the Euclidean distance came out at 3.5.

In turn, `Nc1nc(F)nc2c1ncn2[C@@H]1O[C@H](CO)[C@@H](O)[C@@H]1O` [Fludarabine] came in with an Euclidean distance of 1.67.

Turning to `Nc1nc2c(ncn2COC(CO)CO)c(=O)[nH]1` [Ganciclovir], the Euclidean distance is 1.56.

In turn, `Cc1cc(NS(=O)(=O)c2ccc(N)cc2)nc(C)n1` [sulfaisodimidine] registered an Euclidean distance of 0.897.

In the case of `O=C(c1ccc(C(=O)N2CCC(N3CCCC3)CC2)c(Nc2ccccc2)c1)N1CCC(N2CCCC2)CC1`, the Euclidean distance was 0.8.

In turn, `O=C(N/N=C/c1ccc([N+](=O)[O-])o1)c1ccc(O)cc1` [Nifuroxazide] came in with an Euclidean distance of 1.64.

Take `CCCCCCCCOc1ccccc1C(=O)Nc1ccc(C(=O)OCC[N+](C)(CC)CC)cc1` [Otilonium Bromide]: the Euclidean distance was found to be 1.03.

`c1ccc(-c2ccc(C(c3ccccc3)n3ccnc3)cc2)cc1` (centres undefined) [Bifonazole] registered an Euclidean distance of 1.54.

As to `O=C(O)CCCc1cc2cc(Cl)ccc2n1S(=O)(=O)c1ccc2ncsc2c1` [Lanifibranor(IVA-337)], the Euclidean distance was found to be 0.7.

The compound `CCC[C@H](N[C@H]1CCc2cc(F)cc(F)c2C1)C(=O)Nc1cn(C(C)(C)CNCC(C)(C)C)cn1` returned an Euclidean distance of 1.07.

`CNS(=O)(=O)CCc1ccc2[nH]cc(C3CCN(C)CC3)c2c1` [Naratriptan] returned an Euclidean distance of 1.48.

Take `Cc1nc(Nc2ccc(F)cc2)nc(N2CCc3ccccc3C2C)c1C` (centres undefined) [Revaprazan Hydrochloride]: the Euclidean distance is 1.38.

In turn, `NCc1ccc(S(N)(=O)=O)cc1` [Mafenide hydrochloride] returned an Euclidean distance of 1.35.

As to `C#C[C@]1(O)CC[C@H]2[C@@H]3CCc4cc(O)ccc4[C@H]3CC[C@@]21C` [Ethinyl Estradiol], the Euclidean distance was determined as 1.42.

Regarding `C=CC(=O)Nc1cc(Nc2nccc(-c3cn(C4CC4)c4ccccc34)n2)c(OC)cc1N(C)CCN(C)C`, the Euclidean distance was 5.66.

The compound `COC(=O)Nc1nc2cc(C(=O)c3cccs3)ccc2[nH]1` [Nocodazole] had an Euclidean distance of 2.96.

Take `O=C(O)CCc1nc(-c2ccccc2)c(-c2ccccc2)o1` [Oxaprozin]: the Euclidean distance worked out at 1.01.

As for `CC(C)N(CC[C@H](c1ccccc1)c1cc(CO)ccc1O)C(C)C`, the Euclidean distance came to 1.1.
